For 17 compounds, composite z-score and z-score results are on record in PubChem BioAssay.

Assay [1] has as its system Human papillomavirus type 1a protein E7 (residues 44-93). Description: small molecules binding HPV E7 44-93 – biochemical, small-molecule microarray, residues 44-93, 635 nm fluorescence, primary screen (AID 1108).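 Further: E7 fragment applied at 1 µg/mL in TBST for 1 h at 4 C; score combines spot fluorescence with its signal to noise ratio.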 Conditions: fluorescence 635 nm, higher = more signal.
The nature of assay [2]: hepatitis C replication reporter changes, two-sided – Huh7 cells, luciferase reporter, HCV replication inhibitor project, primary screen (AID 1109).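 Further: huh7 hepatoma cells harbouring a luciferase neomycin HCV replicon reporter; luciferase luminescence as measure of HCV replicon replication; test concentration not given here.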 Conditions: Huh7 HCV replicon luciferase reporter, 48 h; higher = more signal.
In assay [3] the target is Left-right determination factor 2 (Homo sapiens) (UniProt O00292). Kind of assay: small molecules binding LEFTY2 protein – biochemical, small-molecule microarray, 635 nm fluorescence scan, primary screen (AID 1110). To be noted: higher = more signal.
Sequence of Left-right determination factor 2 (Homo sapiens) (O00292 whole entry, looked up): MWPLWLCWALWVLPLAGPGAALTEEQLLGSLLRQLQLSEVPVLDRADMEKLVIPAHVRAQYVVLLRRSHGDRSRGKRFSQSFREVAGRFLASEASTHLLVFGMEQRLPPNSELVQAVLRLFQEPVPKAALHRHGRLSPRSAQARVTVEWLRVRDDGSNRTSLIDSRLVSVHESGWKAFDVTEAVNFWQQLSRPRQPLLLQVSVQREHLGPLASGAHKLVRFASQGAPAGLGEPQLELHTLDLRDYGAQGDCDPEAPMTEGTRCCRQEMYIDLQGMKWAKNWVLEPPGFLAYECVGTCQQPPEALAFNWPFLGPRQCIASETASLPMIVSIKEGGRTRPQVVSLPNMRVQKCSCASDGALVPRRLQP
The target in assay [4] is Calmodulin-1 (Homo sapiens) (UniProt P0DP23). Kind of assay: small molecules binding calmodulin-1 with EGTA – biochemical, small-molecule microarray, Cy5-labelled CALM1, profiling panel (AID 1111).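 Further: labelled calmodulin applied in Tris saline Tween buffer holding calcium plus EGTA and DTT.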 To be noted: Cy5-CALM1 binding fluorescence, higher = more signal.
For assay [5] the target is unchanged. Description: small molecules binding Ca-loaded calmodulin-1 – biochemical, small-molecule microarray, Cy5-labelled CALM1, plus calcium, artefact control for SMM control-protein annotation, profiling panel (AID 1112).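 Further: score merges spot fluorescence with signal to noise from triplicate slides.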 To be noted: Cy5-CALM1 binding fluorescence, higher = more signal.
The nature of assay [6]: probe aWnt5a binding to arrayed compounds – biochemical, biotinylated probe, 635/667 nm fluorescence, primary screen (AID 1113).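 Further: score merges 667 nm fluorescence intensity with signal-to-noise per printed feature.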 Conditions: small-molecule microarray, higher = more signal.
A short description of assay [7]: probe aShh binding to arrayed compounds – biochemical, biotinylated probe, 635/667 nm fluorescence, primary screen (AID 1114).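 Further: probe is biotin-labelled aShh protein from a stem cell growth factor screen; measures binding of labelled protein to compounds printed on the slide; score merges feature fluorescence at 667 nm with signal-to-noise.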 To be noted: small-molecule microarray, higher = more signal.
Assay [8] can be described thus: probe aNog binding to arrayed compounds – biochemical, biotinylated probe, 635/667 nm fluorescence, primary screen (AID 1115).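 Further: probe is biotinylated aNog protein used at 0.15 µg/mL for 1 h at 4 C; z-score combines 667 nm fluorescence of each spot with its signal to noise.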 Conditions: small-molecule microarray, higher = more signal.
Assay [9] concerns the target Torsin-1A-interacting protein 1 (Homo sapiens) (UniProt Q5JTV8). Kind of assay: compound microarray binding of lysate hLAP1 – cell lysate, small-molecule microarray, COS7 lysate, 635/667 nm fluorescence, primary screen (AID 1116). To be noted: 635 nm fluorescence, higher = more signal.
Assay [10] addresses Alpha-bungarotoxin (Bungarus multicinctus) (UniProt P60615). Kind of assay: compounds binding labelled alpha-BTX control protein – biochemical, small-molecule microarray, Alexa647 label, 635/667 nm fluorescence, artefact control for SMM control protein annotation, profiling panel (AID 1117). To be noted: alpha-BTX-A647 binding fluorescence, higher = more signal.

Sequence of Alpha-bungarotoxin (Bungarus multicinctus) (P60615 whole entry, looked up): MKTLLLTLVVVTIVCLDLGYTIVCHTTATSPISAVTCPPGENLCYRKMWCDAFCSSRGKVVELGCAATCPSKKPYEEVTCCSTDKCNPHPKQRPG
Sequence of Torsin-1A-interacting protein 1 (Homo sapiens) (Q5JTV8 whole entry, looked up): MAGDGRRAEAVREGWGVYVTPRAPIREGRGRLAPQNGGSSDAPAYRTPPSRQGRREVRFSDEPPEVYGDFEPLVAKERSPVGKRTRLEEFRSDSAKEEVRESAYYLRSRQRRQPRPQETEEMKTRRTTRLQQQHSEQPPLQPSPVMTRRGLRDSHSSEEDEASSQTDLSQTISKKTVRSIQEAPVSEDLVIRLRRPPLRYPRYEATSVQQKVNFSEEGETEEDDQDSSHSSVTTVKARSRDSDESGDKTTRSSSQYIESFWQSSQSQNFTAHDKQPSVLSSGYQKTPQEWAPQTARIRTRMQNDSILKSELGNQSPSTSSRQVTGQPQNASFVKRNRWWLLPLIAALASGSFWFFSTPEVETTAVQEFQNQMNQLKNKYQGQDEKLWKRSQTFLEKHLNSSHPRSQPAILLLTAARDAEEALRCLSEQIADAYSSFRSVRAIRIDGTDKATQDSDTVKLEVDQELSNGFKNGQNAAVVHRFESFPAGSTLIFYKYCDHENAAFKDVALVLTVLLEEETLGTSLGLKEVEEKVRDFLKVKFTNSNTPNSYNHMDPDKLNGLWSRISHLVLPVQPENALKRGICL

For `C#CCCCON=C1[C@H]2CCn3c(=O)n(C)c(=O)n3[C@H]2[C@H](O)[C@@H]2O[C@H]12`, the composite z-score in assay [1] is 0.371; in assay [3], 0.503; in [4], -0.266; in [5], -0.792; in assay [6], -0.0486; in [7], 0.0723. The composite z-score in [8] was determined as 0.0762; in assay [9] it was 0.35; in assay [10] it was 0.0727. Moreover, the z-score in assay [2] worked out at 0.818.
As to `COC(=O)C1=C(C)N(Cc2ccccc2)[C@]23O[C@](C(=O)OC)(C(=O)N2[C@@H]1c1ccccc1)C(C(=O)OC)=C3C(=O)OC`, the composite z-score in assay [1] is 1.3; in [3] it was 0.88; in assay [4], -0.328; in assay [5] it was -1.19; in assay [6], -0.0346; in [7], -0.138. Further, the figures for the composite z-score in assay [8], in assay [9] and in assay [10] were 0.229, 0.569 and -0.129, respectively. The z-score in assay [2] is -2.76.
Turning to `O=C1CCCC(C2=CCCCC2=O)C1` (stereo not given), the composite z-score in assay [1] is -0.281; in assay [3], 0.524; in assay [4] it was -0.732; in assay [5], -1.38; in [6], -0.0548; in assay [7], 0.116. Besides, the composite z-score in assay [8] was -0.14; in [9], 0.086; in assay [10], -0.19. The compound further registered a z-score in [2] of -0.293.
Consider `C[C@@H](c1ccccc1)N1C(=O)[C@H]2[C@H]3[C@H](O)[C@H](O)CC(=NO[C@@H]4O[C@H](CO)[C@@H](O)[C@H](O)[C@H]4O)[C@@H]3CC[C@H]2C1=O`, for which the composite z-score is 0.292 in [1]; 0.576 in assay [3]; -0.238 in assay [4]; -0.686 in assay [5]; -0.0403 in assay [6]; -0.19 in [7]. For the same compound, the composite z-score in assay [8] amounted to 0.0924; in [9], 0.526; in [10], 0.199. The z-score in assay [2] was -0.278.
Turning to `CCOC(=O)NN=C1C[C@@H](O)[C@@H](O)[C@@H]2[C@@H]3C(=O)N(c4cccc(Oc5ccccc5)c4)C(=O)[C@@H]3CC[C@H]12`, the composite z-score in assay [1] was 0.731; in [3], 0.404; in [4] it was 0.141; in [5], -0.141; in assay [6], -0.205; in assay [7], -0.388. Also, the composite z-score is -0.304 in assay [8], 0.129 in [9] and 0.675 in assay [10]. Also, the z-score in assay [2] came out at 0.011.
In the case of `CC[C@@H](c1ccccc1)n1c(=O)n2n(c1=O)[C@H]1[C@H](O)[C@@H]3O[C@@H]3C(=NOC[C@@H](O)COCc3ccco3)[C@H]1CC2`, the composite z-score was -0.629 in assay [1]; 0.0632 in assay [3]; -1.26 in assay [4]; -1.51 in [5]; -0.145 in assay [6]; -0.276 in assay [7]. The composite z-score in [8] was 0.618; in assay [9] it was -0.298; in [10], -0.201. In [2], the z-score is -2.55.
As for `C=CC[C@@H]1C=C[C@H](ON=C[C@@H](C)[C@H](OCc2ccccc2)C(C)C)[C@@H](CO)O1`, the composite z-score in assay [1] was 0.0248; in assay [3], -0.0977; in assay [4] it was -1.07; in [5] it was -0.0781; in assay [6], -0.101; in assay [7], -0.186. Further, the values for the composite z-score in assay [8], in assay [9] and in assay [10] were -0.4, -0.159 and -0.901, respectively. In addition, in assay [2], the z-score is -2.12.
For `CCOC(=O)[C@H](CC(C)C)NC(=O)CCC1CC(OC(=O)NCCc2ccc(F)cc2)CC2(CCCC(COC(=O)NCCOc3ccccc3)O2)O1` (stereo not given in full), the composite z-score in assay [1] was 1.36; in assay [3], 1.16; in assay [4], 1.02; in [5], -0.129; in assay [6], -0.15; in [7], -0.13. Moreover, the composite z-score in assay [8] was -0.0965; in assay [9], 0.531; in [10] it was 0.947. The same compound yielded a z-score in [2] of -0.972.
With `CCOC(=O)[C@H](CC(C)C)NC(=O)CCC1CC(OC(=O)NCc2ccc3c(c2)OCO3)CC2(CCCC(COC(=O)NCC3CCCCC3)O2)O1` (stereo not given in full), the composite z-score in assay [1] is 1.39; in [3], 0.894; in assay [4] it was -0.0184; in assay [5] it was -0.381; in assay [6] it was -0.0087; in assay [7] it was 0.131. Also, the composite z-score in [8] is -0.367; in assay [9], 0.711; in [10], 0.415. The compound further displayed a z-score in [2] of -1.49.
For `O=C1C[C@@H](O)[C@@H](O)[C@@H]2[C@@H]3C(=O)N(C[C@@H]4CCCO4)C(=O)[C@@H]3CC[C@H]12`, the composite z-score in assay [1] is 0.265; in [3], 0.903; in [4] it was 0.0222; in assay [5], -0.522; in assay [6] it was -0.0478; in [7] it was -0.0337. Besides, the composite z-score came to 0.0309 in assay [8], 0.224 in assay [9] and 0.384 in [10]. Moreover, the z-score in assay [2] was determined as 0.624.
Consider `CO[C@H]1COC(=O)[C@@H](Cc2ccccc2)NC(=O)[C@@H](C)COC(=O)CCC[C@@H]1C`, for which the composite z-score in [1] is -0.573; in assay [3], 0.455; in assay [4], -0.273; in assay [5] it was -0.679; in assay [6], -0.0478; in assay [7], 0.0278. For the same compound, the composite z-score in assay [8] is -0.412; in assay [9], 0.29; in assay [10], 0.273. The compound also had a z-score in assay [2] of -2.38.
Consider `Cc1cc2c(nc1C)CCCCN2CC(C)ON=C1[C@H]2CCn3c(=O)n(-c4ccccc4)c(=O)n3[C@H]2[C@H](O)[C@@H]2O[C@H]12` (stereo not given in full), for which the composite z-score in [1] is -0.0964; in assay [3], 0.769; in assay [4], -0.895; in assay [5], -1.2; in assay [6] it was 0.0839; in assay [7], 0.258. Besides, the composite z-score in assay [8] came out at 0.0531; in assay [9], 0.369; in assay [10], 0.473. Also, in [2], the z-score was -4.63.
On to `Cn1c(=O)n2n(c1=O)[C@H]1[C@H](O)[C@@H]3O[C@@H]3C(=O)[C@H]1CC2`, for which the composite z-score in assay [1] is 0.625; in [3], 0.486; in assay [4], -0.144; in assay [5], -0.502; in assay [6], -0.104; in assay [7], -0.0146. Besides, the composite z-score was -0.234 in assay [8], 0.663 in assay [9] and -0.541 in assay [10]. For the same compound, the z-score in assay [2] was determined as 0.101.
`CC(C)(C)N1C(=O)[C@H]2[C@H]3[C@H](O)[C@H](O)CC(=O)[C@@H]3CC[C@H]2C1=O`: the composite z-score in assay [1] was 0.3; in [3] it was 0.709; in assay [4], -0.339; in assay [5], -0.518; in assay [6] it was -0.0125; in assay [7], 0.0121. For the same compound, the composite z-score in [8] was -0.108; in [9], 0.804; in assay [10], 0.106. In [2], this compound showed a z-score of 0.6.
`COC(=O)[C@@H]1CC[C@H](C)[C@@H](c2ccc(C)cc2)N1C(=O)c1ccc(C=NO[C@H](C)c2cn([C@@H]3COC[C@H]3O)nn2)cc1`: the composite z-score was 1.33 in assay [1]; 0.635 in [3]; 0.0264 in [4]; -0.361 in assay [5]; -0.152 in [6]; 0.0141 in [7]. For the same compound, the composite z-score is -0.0065 in [8], 0.581 in [9] and -0.0105 in assay [10]. In assay [2], the z-score is -1.06.
Regarding `CCOC(=O)[C@H](CC(C)C)NC(=O)CCC1CC(OC(=O)NCc2cccc3ccccc23)CC2(CCCC(COC(=O)NCCOc3ccccc3)O2)O1` (stereo not given in full), the composite z-score is 1.32 in [1]; 0.518 in assay [3]; 0.721 in [4]; -0.143 in [5]; 0.0162 in assay [6]; -0.253 in assay [7]. The composite z-score in assay [8] was -0.311; in [9], 0.556; in assay [10], 0.266. This compound also had a z-score in assay [2] of -0.687.
Turning to `O=C1[C@H]2[C@H]3[C@H](O)[C@H](O)CC(=NOCc4ccccc4)[C@@H]3CC[C@H]2C(=O)N1C[C@@H]1CCCO1`, the composite z-score is -0.236 in assay [1]; 0.316 in assay [3]; 0.583 in assay [4]; -0.0696 in assay [5]; -0.117 in assay [6]; -0.0553 in assay [7]. Also, the composite z-score in assay [8] was -0.158; in assay [9], -0.126; in [10] it was 0.879. Also, in assay [2], the z-score was found to be 0.189.
